From PubChem BioAssay AID463173 (ICCB-Longwood Screening Facility, Harvard Medical School, 2010)
The whole screen tested about 52,000 compounds, of which about 4,300 (8.3%) were called active. The list comes from a sample in which actives are over-represented; it also holds similar structures and randomly drawn compounds. Unmarked numbers belong to inactive results. Cut-off read from the data, not from the text of the source: active = survival mostly below about 52% (no sharp cut-off); inactive = mostly above about 56%.

tested on: DeltatarO mutant; experiment: growth inhibition of S. aureus wild type versus tarO mutant, primary screen, teichoic acid synthesis inhibitors, RN4220, OD600 (AID 463173); details: OD600, 18 h, active compounds read low, screened at 18.75 µg/mL (by protocol)

Row | Compound | survival
1 | CC(=O)c1ccc(-n2c(CCC(=O)O)ccc2-c2cccs2)cc1 | 65%
2 | CC1(C)OC2C(CO)OC(n3ncc(=O)[nH]c3=O)C2O1 (stereo not given) | 86%
3 | CCN1C(=O)C2(c3ccccc31)c1c(oc3ccccc3c1=O)C(=O)N2CCOC (stereo not given) | 67%
4 | O=C(C1CCCN(S(=O)(=O)c2cccs2)C1)N1CCN(c2ccccc2F)CC1 (stereo not given) | 85%
5 | CN(C)c1ccc(CNS(=O)(=O)c2csc(C(N)=O)c2)cc1 | 60%
6 | Cc1cccc(NC(=O)N2CCc3c(sc4c3CCCC4)C2c2ccc(F)cc2)c1 (stereo not given) | 37% (active)
7 | CC(=O)OC1CC(C)N(C(=O)c2ccccc2)c2ccc(C)cc21 (stereo not given) | 67%
8 | N#CC(C#N)=C1c2ccccc2-c2nc(C#N)c(C#N)nc21 | 4% (active)
9 | CC(C)(C)c1ccc(C(=O)N(Cc2ccc(F)cc2)Cc2ccco2)cc1 | 55%
10 | COc1ccc(CCNC(=O)CN(c2ccccc2OC)S(=O)(=O)c2ccc(C)cc2)cc1 | 71%
11 | COc1ccc(C(=O)Nc2ccc3nc(N4CCCCC4)cc(C)c3c2)c(OC)c1 | 44% (active)
12 | Cc1cccc(N2CCN(C3(c4ccccc4)C(=O)c4ccccc4C3=O)CC2)c1C | 79%
13 | Cc1cc(C)cc(OC(C)C(=O)Nc2nonc2-c2ccc(Br)cc2)c1 (stereo not given) | 14% (active)
14 | Cc1cc(C)nc(SCc2noc(-c3ccc(Cl)cc3)n2)n1 | 97%
15 | Cc1ccc(-c2cc(N)n(Cc3cccc(Cl)c3)n2)cc1 | 55% (active)
16 | Cc1ccc(CCNC(=O)c2ccc(NC(=O)N3CC(C)Sc4ccccc43)cc2)cc1 (stereo not given) | 73%
17 | Cc1cccc(NC(=O)Cn2c(C(F)(F)F)nc3ccccc32)c1C | 31% (active)
18 | CCN1CCN(Cc2c(O)ccc3c(=O)c(Oc4ccccc4Cl)c(C(F)(F)F)oc23)CC1 | 90%
19 | CCc1cccc(NC(=O)Cn2c(=O)n(CC3CCC(C(=O)NC)CC3)c(=O)c3sccc32)c1 (stereo not given) | 83%
20 | Cc1cccc(N2CCN(C(c3ccc(F)cc3)c3nnc(-c4ccccc4)o3)CC2)c1C (stereo not given) | 39% (active)
21 | Cc1cc(C)c(NC(=O)CN(C)S(=O)(=O)c2ccc3c(c2)c(=O)n(C)c(=O)n3C)c(C)c1 | 81%
22 | CC(=O)N1CCCC1c1nc2ccccc2n1Cc1ccc(F)cc1 (stereo not given) | 85%
23 | CCCc1cc(=O)oc2cc(C)c3c(-c4ccccc4)coc3c12 | 65%
24 | O=C(Nc1ccccc1)N1CCN(C(=O)c2nsc3ccccc23)CC1 | 88%

Row | Compound | survival
25 | COc1ccc(CCNC(=O)Cn2c(-c3cccs3)cc3cc(F)ccc32)cc1OC | 83%
26 | CCCCCn1c(=O)[nH]c2cc(C(=O)N3CCN(c4cccc(OC)c4)CC3)ccc2c1=O | 55% (active)
27 | CCOC(=O)c1noc2ncn(Cc3cccc(C#N)c3)c(=O)c12 | 130%
28 | Cn1cc(-c2cc3n(n2)CCC(=O)N3CCCC(=O)NCc2ccccc2Cl)c2ccccc21 | 109%
29 | CCOc1ccccc1NC(=O)C(C)Sc1cc(-c2ccccc2)nc(C)n1 (stereo not given) | 59%
30 | CCC(=O)N1CCc2cc(S(=O)(=O)Nc3cc(C)ccc3OC)ccc21 | 84%
31 | O=C(Cn1cc(SCc2ccc(C(F)(F)F)cc2)c2ccccc21)N1CCOCC1 | 85%
32 | CC(C)NC(=O)c1ccc2c(c1)nnn2C | 78%
33 | Cc1cc2nc(N(Cc3cccnc3)C(=O)c3ccc(Cl)s3)sc2cc1C | 32% (active)
34 | COC(=O)c1c(SC)nc2ccccc2c1OCc1cc(C)ccc1C | 144%
35 | Cc1cc(C)cc(NC(=O)Cn2c(=O)c3ccccc3n3nncc23)c1 | 83%
36 | CCc1nc(-c2cc(S(=O)(=O)N3CCN(c4ccccc4F)CC3)ccc2OC)no1 | 42% (active)
37 | O=C(Nc1cccc2cccnc12)c1cccc2ccccc12 | 1% (active)
38 | CCC(=O)Nc1cccc(-c2nc3ccccc3[nH]2)c1C | 94%
39 | CCOc1ccc(C(=O)/C=C/c2cn(CC(O)CN3CCCCCC3)c3ccccc23)cc1 (stereo not given) | 1% (active)
40 | O=C(CN1C(=O)COc2ccc(S(=O)(=O)Nc3ccccc3)cc21)Nc1cccc(Cl)c1 | 96%
41 | Cc1nnc(NC(=O)c2nc(SCc3ccccc3F)ncc2Cl)s1 | 90%
42 | COc1ccccc1NC(=O)c1nc(SCc2ccc(F)cc2)ncc1Cl | 77%
43 | N#Cc1c(C(F)(F)F)cc(-c2cccs2)nc1SCc1ccc(F)cc1 | 125%
44 | COc1ccc(CCC(=O)NC2CC(=O)N(c3ccccc3)C2)cc1 (stereo not given) | 126%
45 | Cc1ccc2onc(CNC(=O)Nc3ccccc3C#N)c2c1 | 76%
46 | CCOc1ccccc1NC(=O)c1cccc2c1C(=O)N(C1CCCCC1)C2 | 92%
47 | c1ccc2[nH]c(CN3CCCCC3)nc2c1 | 59%
48 | N#Cc1ccccc1NC(=O)CNCC1CCCO1 (stereo not given) | 76%

Row | Compound | survival
49 | Cc1ccc(NC(=O)Cn2c(=O)c(C(F)(F)F)nc3ccccc32)cc1C | 60%
50 | CCOc1ccc(CCNC(=O)CSc2nc3ccccc3nc2Cc2ccc(C)cc2)cc1OCC | 112%
51 | COc1ccc(NC(=O)Cc2ccc(NC(=O)N3CCCCc4ccccc43)cc2)c(OC)c1 | 47% (active)
52 | O=C(NCCCN1CCN(c2ccccc2)CC1)c1cc2c(s1)-c1ccccc1OC2 | 53%
53 | O=C(CCCn1c2ccccc2c(=O)c2ccccc21)Nc1cccc(Cl)c1 | 27% (active)
54 | C=Cc1ccc(Cn2c(C)c(CNCCc3ccccc3C)c(C(=O)O)c2C)cc1 | 53%
55 | Cc1ccc2c(CC(=O)Nc3ccc(S(=O)(=O)N4CCCCC4C)cc3)coc2c1C (stereo not given) | 53%
56 | CN(C)CCCN(C(=O)c1cccs1)c1nc2ccc(F)cc2s1 | 92%
57 | COc1c(Cl)cc(Cl)cc1C(=O)Nc1cccc2cccnc12 | 143%
58 | CCc1ccc(-n2nc(C)c3c(C)cc(=O)n(CC(=O)Nc4cc(Cl)ccc4OC)c32)cc1 | 52% (active)
59 | Cc1nnc(NC(=O)c2nc(S(=O)(=O)Cc3ccccc3)ncc2Cl)s1 | 48% (active)
60 | COc1ccc(CNS(=O)(=O)c2ccc3c(c2)C(C)(C)C(=O)N3C)cc1OC | 76%
61 | Cc1cc(C)c2sc(N(Cc3cccnc3)C(=O)CCS(=O)(=O)c3ccccc3)nc2c1 | 89%
62 | CC(=O)Nc1ccccc1-c1nc2ccccc2n(CC(=O)Nc2ccc(C)c(Cl)c2)c1=O | 101%
63 | CCOC(=O)CCn1nc(C)c2c(C)n(-c3ccccc3)nc2c1=O | 87%
64 | CCOc1ccc(N(CC)C(=O)c2cc3c(s2)-c2ccccc2OC3)cc1 | 76%
65 | CCOc1ccc(NC(=O)CC2C(=O)N(c3ccccc3)C(=O)N2Cc2cccc(OC)c2)cc1 (stereo not given) | 102%
66 | CCOc1ccc(C(=O)NCC(c2ccco2)S(=O)(=O)c2ccc(C)cc2)cc1 (stereo not given) | 88%
67 | Cc1noc(/C=C/c2cccs2)c1S(=O)(=O)N1CCC(C(=O)Nc2ccc(F)c(Cl)c2)CC1 | 52%
68 | CCOc1ccc(C(=O)c2cn(CC(=O)Nc3ccc(F)c(F)c3)c3cc4c(cc3c2=O)OCCO4)cc1 | 130%
69 | CCOC(=O)C1CCN(C(=O)CSc2c3c(nc4ccc(Cl)cc24)CCCC3)CC1 | 39% (active)
70 | Cc1cccc(C(=O)Nc2nnc(S(=O)(=O)N(C)Cc3ccccc3)s2)c1 | 23% (active)
71 | CCC(CC)c1nc2ccccc2c(=O)[nH]1 | 98%
72 | Cc1ccc(C(C)C)cc1S(=O)(=O)Nc1ccccn1 | 101%

Row | Compound | survival
73 | Oc1c(C(c2ccccc2F)N2CCOCC2)sc2nc(-c3ccco3)nn12 (stereo not given) | 80%
74 | CCOc1cc(C(=O)Nc2ccc3c(c2)n(C)c(=O)c(=O)n3C)cc(OCC)c1OCC | 84%
75 | Clc1ccc(-c2ccc(CNCCSc3nnnn3-c3ccccc3)o2)cc1 | 52%
76 | O=C1CC(NC2CC2)C(=O)N1c1ccccc1 (stereo not given) | 93%
77 | Cc1ccc(OCC(=O)Nc2nnc(S(=O)(=O)N3CCCCCC3)s2)cc1 | 64%
78 | O=C(CSc1cn(CCNC(=O)c2c(F)cccc2F)c2ccccc12)Nc1ccccc1F | 55%
79 | CC(C)NC(=O)C1CCN(S(C)(=O)=O)CC1 | 93%
80 | COc1ccc(OCCn2nnc3sc4c(c3c2=O)CCCC4)cc1 | 83%
81 | COc1ccccc1/C=C/c1nc(C#N)c(NC(C)c2ccccc2)o1 (stereo not given) | 70%
82 | COc1ccc(-n2c(=O)[nH]c3cc(C(=O)NCCc4ccccc4)ccc3c2=O)cc1OC | 94%
83 | Cc1ccc(S(=O)(=O)c2nc(-c3cccs3)oc2SCc2ccc(F)cc2)cc1 | 62%
84 | COc1cccc(C(=O)Nc2ccccc2C(=O)OCc2cc(=O)n3c4c(sc3n2)CCCC4)c1 | 57%
85 | O=C(NCc1cccc(F)c1)c1ccc2nc(CCc3ccccc3)oc2c1 | 79%
86 | COc1cccc(NC(=O)Nc2ccc3c(c2)N(C)C(=O)c2ccccc2S3)c1 | 51%
87 | CSc1cccc(-n2nnc(-c3nsc(NC(=O)c4cccs4)n3)c2C)c1 | 73%
88 | Cc1cc(C)nc(NCC(C)c2ccccc2)n1 (stereo not given) | 81%
89 | COc1ccc(N(CC(=O)Nc2cc(OC)cc(OC)c2)S(=O)(=O)c2c(C)noc2C)cc1 | 45% (active)
90 | Cc1ccc(-n2c(SCC(=O)O)nc3sc4c(c3c2=O)CCCC4)cc1 | 90%
91 | CCc1ccc(N(CC)C(=O)c2cc3c(=O)oc4ccc(C)cc4c3s2)cc1 | 42% (active)
92 | Cc1ccc(-n2nc(CO)c(C(=O)NC(C)CCCc3ccccc3)n2)cc1C (stereo not given) | 94%
93 | Cc1cc(C)cc(OCC(=O)NCC2(N3CCOCC3)CCCCC2)c1 | 91%
94 | O=c1[nH]nc(-c2ccccc2)c2cc3c(=O)[nH]nc(-c4ccccc4)c3cc12 | 100%
95 | Cc1cc(C)cc(NC(=O)C2CCN(S(=O)(=O)c3ccc4c(c3)oc(=O)n4C)CC2)c1 | 95%
